From the supplement of paper PMC13380429 come the findings set out here.

The subject of the test is Vero E6 infected with SARS-CoV-2. Put plainly: inhibition of SARS-CoV-2 cytopathic effect; higher = more antiviral protection, active = above 15. To be noted: 48 h.

Structures are written as SMILES. Unmarked numbers belong to inactive results.

For `COc1ccc2c(c1)C(C(=O)N(Cc1ccc(N(C)C)cc1)c1ccc(C(C)C)cc1)CCC2` (stereo not given), the “inhibition of SARS-CoV-2 cytopathic effect” value (shortened to “inhibition”) runs as follows: (1 nM) -2.02%; (8.33 nM) 0.34%; (100 nM) 3.26%; (833.33 nM) 1.87%; (10000 nM) -3.29%.
The like results for `O=C(O)c1ccc2cc(-c3ccc(O)c(C45CC6CC(CC(C6)C4)C5)c3)ccc2c1` were, in that order, 1.24%, 1.61%, -0.4%, -2.65% and -7.34%.
As for `CN(C)CCC=C1c2ccccc2C=Cc2ccccc21` [cyclobenzaprine], the “inhibition” value by setting is: (1 nM) 0.3%; (8.33 nM) 6.56%; (100 nM) 3.92%; (833.33 nM) -1.83%; (10000 nM) -6.67%.
In the same order, the values of `CC(C)c1ccc(C(=O)N=C(N)N)cc1S(C)(=O)=O` [cariporide] are 0.61%, 4.56%, 2.44%, 1.5% and -0.17%.
The like results for `CCCNC(C)(C)COC(=O)c1ccccc1` [meprylcaine] were, in that order, 2.21%, -2.34%, -2.33%, -1.75% and -5.76%.
In the same order, the values of `c1ccc(C2CN3CCSC3=N2)cc1` (stereo not given) [tetramisole] are 0.71%, 1.55%, 0.335%, 6.51% and 2.84%.
Take `Cc1ccc(S(=O)(=O)c2ccc([N+](=O)[O-])o2)cc1`: the “inhibition” value reads like this: (1 nM) 0.14%; (8.33 nM) 0.39%; (100 nM) 2.55%; (833.33 nM) 13.5%; (10000 nM) -21.6%.
For `C=CC[C@@H]1/C=C(\C)C[C@H](C)C[C@H](OC)[C@H]2O[C@@](O)(C(=O)C(=O)N3CCCC[C@H]3C(=O)O[C@H](/C(C)=C/[C@@H]3CC[C@@H](O)[C@H](OC)C3)[C@H](C)[C@@H](O)CC1=O)[C@H](C)C[C@@H]2OC` [tacrolimus], the “inhibition” value by setting is: (1 nM) 0.97%; (8.33 nM) 1.42%; (100 nM) 2.56%; (833.33 nM) 1.67%; (10000 nM) 1.14%.
In the same order, the values of `CC(=O)OCC(=O)NCCCOc1cccc(CN2CCCCC2)c1` [roxatidine-acetate] are -0.88%, 2.22%, -0.37%, 1.86% and 2.34%.
For `CC(=O)c1c(C)c2cnc(Nc3ccc(N4CCNCC4)cn3)nc2n(C2CCCC2)c1=O` [palbociclib], the “inhibition” value is 2.16% (1 nM); 0.47% (8.33 nM); -4.3% (100 nM); -0.35% (833.33 nM); 5.01% (10000 nM).
In the same order, the values of `COc1cccc2c1C(=O)c1c(O)c3c(c(O)c1C2=O)C[C@@](O)(/C(CO)=N/NC(=O)CCCCCN1C(=O)C=CC1=O)C[C@@H]3O[C@H]1C[C@H](N)[C@H](O)[C@H](C)O1` [aldoxorubicin] are -2.6%, -0.32%, 0.6%, 4.67% and -1.37%.
In the same order, the values of `CC(=O)OCC(=O)[C@@]1(O)CC[C@H]2[C@@H]3CCC4=CC(=O)CC[C@]4(C)[C@H]3C(=O)C[C@@]21C` [cortisone-acetate] are -0.91%, -1.31%, -1.03%, 0.49% and 0.27%.
In the same order, the values of `CC(=O)O[C@@H]1C[C@H]2C(C)(C)C(=O)C=C[C@]2(C)[C@H]2CC[C@@]3(C)[C@H](c4ccoc4)OC(=O)[C@H]4O[C@]43[C@@]21C` [gedunin] are -1.35%, -1.68%, -1.07%, 6.09% and 19% (active).
Regarding `CNCCc1ccc(O)c(O)c1` [deoxyepinephrine], the “inhibition” value by setting is: (1 nM) -0.96%; (8.33 nM) 2.29%; (100 nM) 2.18%; (833.33 nM) -0.04%; (10000 nM) -0.83%.
The like results for `O=[N+]([O-])/C=C/c1ccc2c(c1)OCO2` [3,4-methylenedioxy-beta-nitrostyrene] were, in that order, -1.15%, 0.64%, -1.64%, -3.16% and 7.29%.
`CC(=O)N(C)c1cccc(-c2ccnc3c(C(=O)c4cccs4)cnn23)c1` [indiplon]: the “inhibition” value is, setting by setting: (1 nM) 2.87%; (8.33 nM) 0.82%; (100 nM) 4.78%; (833.33 nM) 4.31%; (10000 nM) 0.34%.
The like results for `Nc1cc(-c2ccncc2)c[nH]c1=O` [amrinone] were, in that order, 3.03%, 3.76%, -3.46%, -6.26% and 1.36%.
